# PubChem BioAssay AID504832 (National Center for Advancing Translational Sciences (NCATS), 2011)
# About 18,000 (5.8%) of roughly 310,000 compounds were called active. Not shown: some 22% with an inconclusive outcome. Calls follow the shape of the dose curve; as a rule, active = well fitted inhibition curve with a large enough effect; inconclusive = small, poorly fitted or top-dose-only effect, or another doubt; inactive = no such curve, though single readings can be large or run the other way. For the sample, actives were picked, then their nearest neighbours and some compounds at random.
# Test: Primary qHTS for delayed death inhibitors of the malarial parasite plastid, 48 hour incubation
# Conditions: P. falciparum luciferase growth in erythrocytes; series mostly up to 28.7 µM; activity change, negative = inhibition: at the top concentration
# Outline: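 A one-generation exposure of luciferase-tagged malaria parasites in RPMI 1640/Albumax erythrocyte culture, 37 C and 5% CO2. Inhibition is inferred from decreased luminescence after adding detection reagent.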
# % is scaled to controls: 0 for no effect and ±100 for the full control effect; potency is read from the fitted curve at half-maximal effect.
Structure (SMILES),Potency,"activity change, negative = inhibition"
O=c1c2ccccc2nc(/C=C/c2ccc(F)cc2)n1-c1ccccc1O,13.1 µM (active),–
CCCc1nn(C)c2c(=O)[nH]c(-c3cc(S(N)(=O)=O)ccc3OCC)nc12,–,-11.5% (inactive)
CCOC(=O)c1c(C)[nH]c(C)c1S(=O)(=O)N(C)CC(=O)Nc1ccccc1C,–,-4.45% (inactive)
CC(C)(C)n1nnnc1C(c1ccccc1F)N1CCN(C(=O)c2ccco2)CC1 (configuration not stated),–,-24.8% (inactive)
O=C(NCc1ccccc1CN1CCCC1)c1cccc(S(=O)(=O)Nc2ccc(F)cc2)c1,13.1 µM (active),–
Cn1cc(CNC(=O)c2ccc(OC3CCN(Cc4ccccn4)CC3)cc2)cn1,–,-19.4% (inactive)
CCc1cccc(CC)c1NC(=S)NCc1ccc2[nH]c(C)cc2c1,4.65 µM (active),–
CC1CCCC(NC(=O)c2cc(S(=O)(=O)N3CCCCC3)ccc2Cl)C1C (configuration not stated),13.1 µM (active),–
O=C(COc1ccccc1Cl)Nc1ccccc1C(=O)NC1CC1,–,-4.82% (inactive)
COc1ccc(NC(=O)CNC(=O)Cc2ccccc2)cc1OC,–,27% (inactive)
CCOC(=O)N1CCN(S(=O)(=O)c2ccc(OC)cc2)CC1,–,-4.19% (inactive)
CC(c1ccccn1)N(C)C(=O)c1ccc2nc(Cc3cccc(Cl)c3)oc2c1 (configuration not stated),–,14% (inactive)
Cc1ccc(CC2C(=O)N(c3ccc(F)cc3)C(=O)C2C)cc1 (configuration not stated),–,39.4% (inactive)
COc1ccc(CCN(Cc2cc3cccc(C)c3[nH]c2=O)C(=O)N2CCCC2)cc1OC,8.28 µM (active),–
Nc1nc(Nc2ccccc2)nc(NCCO)c1[N+](=O)[O-],–,-43.5% (inactive)
CCCc1nnc(NC(=O)CCC(=O)N2CCN(S(=O)(=O)c3ccc(OC)cc3)CC2)s1,–,-11.4% (inactive)
S=C(NCCc1ccccc1)N1CCn2cccc2C1c1ccncc1 (configuration not stated),10.4 µM (active),–
CCc1noc(C)c1C(=O)Nc1nc2ccc(OC)cc2s1,–,42.1% (inactive)
Cc1ccc(C(=O)N2CC(=O)Nc3ccc(F)cc3C2c2ccc(F)cc2)cc1 (configuration not stated),–,-27.6% (inactive)
COc1ccc(S(=O)(=O)N2CCCC(C(=O)N3CCN(C)CC3)C2)cc1C (configuration not stated),–,4.62% (inactive)
CCC(=O)c1ccc(OCC(=O)OCC(=O)NC2CCCCCC2)cc1,–,-18.2% (inactive)
CCN1C(=O)[C@@H]2[C@@H](c3ccc(-c4cccc(Cl)c4)cc3)N3CCC[C@@]3(C(=O)OC)[C@@H]2C1=O,11.7 µM (active),–
O=C(Nc1nc2ccc([N+](=O)[O-])cc2s1)c1ccncc1,–,-30.6% (inactive)
Cc1nn(C(=O)c2ccoc2C)c(N)c1-c1ccccc1,–,23.2% (inactive)
Cc1nc(NC(=O)c2cccc(Cl)c2)sc1-c1csc(Nc2cccc(Cl)c2)n1,8.28 µM (active),–
CC(C)c1nc2cc(C(=O)NC(C)c3cnn(C)c3)ccc2o1 (configuration not stated),–,18.1% (inactive)

Structure (SMILES),Potency,"activity change, negative = inhibition"
Cc1ccc2c(c1)C1CN(C)CCC1N2S(=O)(=O)c1ccc(Oc2ccc([N+](=O)[O-])cc2)cc1 (configuration not stated),8.28 µM (active),–
Cc1ccc(S(=O)(=O)N(C)CC(=O)NCCc2c[nH]c3ccccc23)cc1,–,0% (inactive)
O=C(O)COCC(=O)NCc1csc2ccc(Cl)cc12,–,32.3% (inactive)
CC(CN1CCOCC1)OC(=O)c1ccc(C(C)(C)C)cc1 (configuration not stated),–,-8.18% (inactive)
Cc1cccc2[nH]c(CN(C)C(=O)C3CCC(=O)N(CCc4ccccc4)C3)nc12 (configuration not stated),–,-17.7% (inactive)
CS(=O)(=O)N1CCN=C1SCc1ccc(F)cc1,–,-13.1% (inactive)
COC(=O)c1c(NC(=O)c2ccccc2F)sc2c1C(C(=O)OC)CC2 (configuration not stated),–,12.9% (inactive)
COc1ccc2c3c(c(=O)oc2c1)C1O[C@](CCCCN2C(=O)c4ccccc4C2=O)(Cc2c1ccc1ccccc21)O3,–,44.1% [at 5.75 µM] (inactive)
Cc1ccc(CNS(=O)(=O)c2ccc3c(c2)N(C)CCO3)cc1,–,30.2% (inactive)
Cc1c(Cl)cccc1NC(=S)N(Cc1ccccc1)Cc1cccnc1,10.4 µM (active),–
COc1ccc(N2CCN(C(=O)CNC(=O)c3ccc(Br)o3)CC2)cc1,–,-1.91% (inactive)
C[n+]1ccc(/C=C/c2c[nH]c3ccccc23)cc1,0.738 µM (active),–
CC(=O)N1CCc2cc(S(=O)(=O)NC3CCCCC3)ccc21,–,-10.2% (inactive)
CC1C(=O)N2CCCc3cc(S(=O)(=O)NCc4ccc(F)cc4)cc1c32 (configuration not stated),–,-1.55% (inactive)
COc1cc(C(=O)N(C)Cc2cccc(OC)c2OC)ccc1OCC(=O)Nc1cccc(C(F)(F)F)c1,11.7 µM (active),–
Cc1nc(COc2cc3oc(=O)cc(C)c3cc2Cl)cs1,–,56.1% (inactive)
CC(C)(C)c1ccc(NC(=O)COC(=O)CCc2nc3ccccc3c(=O)[nH]2)cc1,–,36.9% (inactive)
O=C(COCc1cc(-c2ccc3c(c2)OCO3)on1)N1CCN(c2cccc(Cl)c2)CC1,–,27.3% (inactive)
CCC(=O)Nc1nc2ccccc2n1Cc1ccccc1C,1.47 µM (active),–
Cn1c(=O)c2[nH]c(NCC3CCCO3)nc2n(-c2ccccc2)c1=O (configuration not stated),–,-0.65% (inactive)
COc1cc(C(=O)Nc2oc(-c3ccccc3)c(-c3ccccc3)c2C#N)cc(OC)c1OC,–,15.7% (inactive)
COc1cccc(C(=O)OCc2cc(=O)oc3c(C)c(C)ccc23)c1OC,–,3.93% (inactive)
Cn1nnnc1SCC(=O)N1CCN(C(c2ccccc2)c2ccccc2)CC1,9.28 µM (active),–
O=C(CN1CCN(S(=O)(=O)c2ccc(Br)cc2)CC1)Nc1ccccc1C(=O)c1ccccc1,13.1 µM (active),–
O=C(Nc1cccc(Cl)c1N1CCOCC1)c1cccnc1,–,-0.0104% (inactive)
CCOC(=O)c1c(CN(C)C)n(-c2ccccc2)c2cc(Br)c(O)cc12,1.17 µM (active),–

Structure (SMILES),Potency,"activity change, negative = inhibition"
COc1cc(OC)c(N2CC(C(=O)Nc3cc(Cl)ccc3N3CCOCC3)CC2=O)cc1Cl (configuration not stated),11.7 µM (active),–
Cc1ccc2nc(SCC(=O)NC3CCCC3)[nH]c2c1,–,22.6% (inactive)
Cc1nc(Cl)cc(N/N=C/c2ccccc2)n1,–,30.2% (inactive)
Cc1ccccc1CCNC(=O)C1CCC(=O)N(Cc2ccc(Cl)cc2)C1 (configuration not stated),–,3.12% (inactive)
COc1ccc(CN2CCN(C(=O)CCC(=O)Nc3nnc(C(C)C)s3)CC2)cc1F,–,-1.74% (inactive)
Cc1ccc(S(=O)(=O)Oc2ccc(/C=N/NC(=O)c3ccncc3)cc2)cc1,–,-9.78% (inactive)
O=C(NC1CCCC1)C(c1ccc(Cl)cc1)N(C(=O)c1csnn1)C1CC1 (configuration not stated),–,-27.3% (inactive)
O=C(c1cn(-c2ccccc2)nc1-c1cccnc1)N1CCCCC1,–,-29.5% (inactive)
C/C(=N\NC(=O)c1nc(C)cc(C)n1)c1ccccc1,–,174% (inactive)
O=C(c1ccc(Cl)cc1)N1N=C(c2ccccn2)CC1(O)C(F)(F)F (configuration not stated),4.65 µM (active),–
COC(=O)C1=C(O)/C(=C/c2ccc(OCC(=O)Nc3ccccc3)cc2)N=C1C,–,-10.6% (inactive)
CC(=O)c1cccc(CN2CCC(CO)(Cc3ccccc3)CC2)c1,–,-7.63% (inactive)
Oc1cc2c(cc1CN1CCN(c3ccccc3)CC1)OCO2,–,-9.2% (inactive)
CC[n+]1c(C)n(-c2ccccc2)c2ccc(NC(C)=O)cc21,4.65 µM (active),–
Cc1ccc2c(c1)N(CC(=O)N1CCCC(C)C1)C(=O)CO2 (configuration not stated),–,13.8% (inactive)
C/C(=N\Nc1nncc2ccccc12)c1ccc(Cl)c([N+](=O)[O-])c1,–,50.4% (inactive)
COc1ccccc1C(=O)N/C(=C/c1ccc2c(c1)OCO2)C(=O)Nc1cccc(C(=O)O)c1,–,26.2% (inactive)
O=C(CN1CCCCC1)Nc1ccccc1C(=O)NC1CC1,–,14% (inactive)
CC1CCC(NC(=O)CN(C)S(=O)(=O)c2ccc3c(c2)c(=O)n(C)c(=O)n3C)CC1 (configuration not stated),–,-14.7% (inactive)
COc1ccccc1NC(=O)CCN1CCN(c2ccc(Cl)cc2)CC1,–,-1.28% (inactive)
COC(=O)c1cc(S(=O)(=O)Nc2ccc(C)c(F)c2)c[nH]1,–,-8.22% (inactive)
O=C(CN(Cc1ccccc1)C(=O)CCC(=O)Nc1ccccn1)NCCc1ccccc1,–,1.95% (inactive)
CN(CC(=O)Nc1ccc(OC(F)(F)F)cc1)C(=O)C1CCC1,–,-18.1% (inactive)
CCOc1ccccc1/C=N/Nc1nc2ccccc2o1,–,-29.1% (inactive)
CC(=O)O[C@H]1CC[C@@]2(C)[C@@H](CC[C@@H]3[C@@H]2CC[C@]2(C)[C@@H](C(C)(C)O)C[C@@H]32)C1,–,-8.46% (inactive)
Cc1ccc(N2C(=O)CC(Nc3cccc4ccccc34)C2=O)cc1 (configuration not stated),–,18.2% (inactive)

Structure (SMILES),Potency,"activity change, negative = inhibition"
Cc1ccc(NC(=O)CSc2nnc(CNC(=O)c3ccccc3F)o2)cc1Cl,–,32% (inactive)
O=C(CNS(=O)(=O)c1ccccc1)N1CCN(C(=O)c2ccco2)CC1,–,39.3% (inactive)
CC(=O)NCCC(=O)Nc1cc(S(=O)(=O)N2CCCCC2)ccc1Oc1cccc(C)c1,–,28% (inactive)
COc1ccc(S(=O)(=O)N2CCN(C(=O)N(C)C)C2C)cc1 (configuration not stated),–,3.85% (inactive)
O=C(COC(=O)Cc1ccccc1F)NNC(=O)c1ccc(Cl)cc1,–,37.3% (inactive)
c1ccc(-n2nnnc2-c2cccnc2)cc1,–,31.6% (inactive)
CN(C)CC/C=C1\c2ccccc2CSc2ccccc21,10.4 µM (active),–
CCCS(=O)(=O)N1CCCC(C(=O)N2CCN(c3ccccc3)CC2)C1 (configuration not stated),–,44.2% (inactive)
COc1ccc(/C=C/C(=O)OCC(=O)NCc2cccs2)cc1OC,–,9.68% (inactive)
CSC(=S)N/N=C/c1c[nH]c2ccccc12,–,17.1% (inactive)
Nn1c(SCC(=O)Nc2nccs2)nnc1-c1ccco1,–,24.4% (inactive)
COc1cc(CN2CCC(C(N)=O)CC2)ccc1OCc1ccccc1,–,119% (inactive)
O=C1Nc2ccccc2/C1=C/c1ccnc2ccccc12,–,13.2% (inactive)
Nc1ccn(C2CC(O)C(CO)O2)c(=O)n1 (configuration not stated),–,24.6% (inactive)
COCCNC(=O)c1ccccc1NS(=O)(=O)c1ccc(C)c([N+](=O)[O-])c1,–,-2.7% (inactive)
O=C(CSCc1ccccc1)N1CCc2ccccc21,–,169% (inactive)
Cc1ccc(NC(=O)NNC(=O)c2sccc2-n2cccc2)cc1,–,3.25% (inactive)
N#Cc1ccc(C2N=C(c3ccccc3)NO2)cc1 (configuration not stated),–,270% (inactive)
CC(Oc1ccccc1)C(=O)Nc1oc(-c2ccco2)c(-c2ccco2)c1C#N (configuration not stated),–,33.3% (inactive)
CC(=O)c1c(C)[nH]c(C(=O)COC(=O)CCOc2ccc(C)cc2)c1C,–,-21.9% (inactive)
Cc1ccc(CN(C)Cc2cc(=O)oc3cc(C)c(Cl)cc23)cc1,–,-1.04% (inactive)
CCCCCc1c(C)nc(N2CCN(Cc3ccc4c(c3)OCO4)CC2)[nH]c1=O,–,4.7% (inactive)
COc1ccccc1NC(=O)C1=C(C)Nc2nc3ccccc3n2C1c1cccs1 (configuration not stated),13.1 µM (active),–
CC(=O)Nc1ccc(Nc2ncnc3c2nnn3Cc2ccccc2Cl)cc1,–,-22.4% (inactive)
